High-throughput results as filed in PubChem BioAssay.
This is a sample that favours compounds with a hit; in the whole collection about 0.86% have one here.
FEN1 inhibitor – qHTS Assay for the Inhibitors of Human Flap endonuclease 1 (FEN1); P39748; Recombinant FEN1 flap cleavage, fluorescence, 15 min; Potency, µM (top dose mostly 114 µM), usual class: inhibitors; 390,000 compounds, 0.35% hits; AID 588795, 2011; note: nearly all actives have a fitted effect of over 65% in size
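FEN1 at 10 nM, compound pretreatment for 15 min (room temperature), 50 nM final substrate to initiate; endpoint reads at 0 and 15 min; DMSO-only plates used as vehicle background.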
RECQ1 inh-1 – qHTS Assay for Inhibitors of RecQ-Like Dna Helicase 1 (RECQ1); ATP-dependent DNA helicase Q1 (Homo sapiens), P46063; RECQ1 DNA unwinding, red fluorescence kinetic read; Potency, µM (doses to about 57.3 µM), usual class: inhibitors; 240,000 compounds, 0.54% hits; AID 2549, 2010; note: nearly all actives have a fitted effect of over 30% in size
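RECQ1T1 50 nM; forked duplex (20 bp + 30-nt ss tails) 200 nM, ATP 2 mM final; pH 8.0, 2 mM MgCl2, 2.5 ug/ml poly(dI-dC); 15 min compound preincubation; discontinuous kinetic read over 2 h at RT.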
Tb PGK inh – qHTS Assay to Find Inhibitors of Phosphoglycerate Kinase | AID 602233, 2012 | 380,000 compounds, 0.043% hits | Phosphoglycerate kinase, glycosomal (Trypanosoma brucei brucei), P07378 | Potency, µM (series often up to 57.5 µM), usual class: inhibitors | PGK/GAPDH coupled, Kinase-Glo luminescence, 60 min; note: nearly all actives have a fitted effect of over 60% in size
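Luminescent ATP detection (Kinase-Glo Plus) follows a 60-minute room-temperature incubation, with wells lacking PGK as controls. Buffer: 100 mM TEA (pH 7.6), 5 mM MgCl2, 0.01% Tween-20. Coupling enzyme GAPDH (100 nM final) supplies unstable 1,3-BPG in-well.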
APE1 inh – qHTS Assay for Inhibitors of the Human Apurinic/apyrimidinic Endonuclease 1 (APE1); DNA repair nuclease/redox regulator APEX1 (Homo sapiens), P27695; recombinant APE1, TAMRA/BHQ-2 abasic DNA cleavage fluorescence; Potency, µM (top dose mostly 65.8 µM), hits mostly inhibitors; 350,000 compounds, 0.35% hits; AID 2517, 2012; note: nearly all actives have a fitted effect of over 55% in size
Target sequence (P27695 whole entry, looked up): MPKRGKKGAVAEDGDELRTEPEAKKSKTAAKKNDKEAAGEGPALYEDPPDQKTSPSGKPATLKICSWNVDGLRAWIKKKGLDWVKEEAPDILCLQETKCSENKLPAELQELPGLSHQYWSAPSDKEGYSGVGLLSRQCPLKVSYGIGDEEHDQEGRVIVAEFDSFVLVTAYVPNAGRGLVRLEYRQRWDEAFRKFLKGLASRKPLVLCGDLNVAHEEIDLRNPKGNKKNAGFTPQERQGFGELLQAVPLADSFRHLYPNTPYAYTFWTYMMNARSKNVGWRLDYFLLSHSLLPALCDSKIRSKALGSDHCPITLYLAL
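0.75 nM APE1 + cpd, 15 min RT; start w/ 50 nM TAMRA/BHQ-2 THF-abasic dsDNA; kinetic fluor 525/598 nm ×3 reads @60 s; Δ(read3−read1); normalized to DMSO and NSC13755 control wells.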
GLS inh – qHTS for Inhibitors of Glutaminase (GLS); GLS enzymatic activity, qHTS titration; AID 624170, 2012; Potency, µM (highest dose often 45.5 µM), hits mostly inhibitors; 410,000 compounds, 0.21% hits; Glutaminase kidney isoform, mitochondrial (Homo sapiens), O94925
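hKGA; 45 mM KH2PO4 pH 8.2 + 0.02% Tween-20; cpd via pin tool; 1 mM Gln soln; GluOx/HRP/Amplex Red; RT 30 min; fluor. t0 & final.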
BLM helicase inh – qHTS Assay for Inhibitors of Bloom's syndrome helicase (BLM) | RecQ-like DNA helicase BLM (Homo sapiens), P54132 | AID 2528, 2010 | 350,000 compounds, 0.2% hits | Potency, µM (doses to about 56.1 µM), actives largely listed as inhibitors | recombinant BLM DNA unwinding, fluorescence dequenching; note: nearly all actives have a fitted effect of over 35% in size
RECQ1 inh conf – Confirmation qHTS Assay for Inhibitors of RecQ-Like Dna Helicase 1 (RECQ1). shares compounds with RECQ1 inh-1. RECQ1 helicase DNA unwinding, fluorescence. AID 2708, 2010. Potency, µM (titrated, usually from 229 µM), hits mostly inhibitors. 610 compounds, 28% hits; note: nearly all actives have a fitted effect of over 45% in size
ADP FP counter – Counterscreen for RECQ1 Inhibitors: ADP Fluorescence Polarization Displacement Assay. shares compounds with RECQ1 inh-1. ADP fluorescence polarization displacement counterscreen. Potency, µM (doses to about 228 µM), hits mostly inhibitors. 530 compounds, 27% hits. AID 2711, 2010; note: nearly all actives have a fitted effect of over 45% in size
RECQ1 inh-2 – Confirmation qHTS Assay for Inhibitors of RecQ-Like Dna Helicase 1 (RECQ1) - Round 2 Cherry Picks; recombinant RECQ1 DNA unwinding, red fluorescence; shares compounds with RECQ1 inh-1; Potency, µM (titrated, usually from 119 µM), actives largely listed as inhibitors; 1,100 compounds, 15% hits; AID 504841, 2011; note: nearly all actives have a fitted effect of over 50% in size
Numbers stand for hits; – = inactive; ? = inconclusive; · = no result shown; [ ] = remark or other dose. Calls come from the whole dose curve; as a rule, active = well fitted curve in the direction sought with a large enough effect; inconclusive = small, poorly fitted or top-dose-only effect, or another doubt; inactive = no such curve, though single readings can be large; an effect the other way counts as inactive or inconclusive.

SMILES	FEN1 inhibitor	RECQ1 inh-1	Tb PGK inh	APE1 inh	GLS inh	BLM helicase inh	RECQ1 inh-2	others
CC1=Nc2ccccc2/C1=C/c1sc(=N)n(-c2nccs2)c1O	?	18µM	–	–	–	–	·	RECQ1 inh conf=–;ADP FP counter=–
C/C(=C(\CCO)SSCC1CCCO1)N(C=O)Cc1cnc(C)nc1N (stereo unspecified)	·	·	·	·	–	·	·
N=C1/C(=C/c2coc3ccccc3c2=O)C(=O)N=C2SC(c3ccco3)=NN12	32µM	28µM	–	–	–	?	50µM
O=C(O)CC/C(=N/NC(=O)c1cn(-c2ccccc2)nc1-c1ccccc1)C(=O)O	–	–	·	–	–	–	·	RECQ1 inh conf=–;ADP FP counter=–
Cc1cc(N(C)C)cc(C)c1/C=C/c1ccnc2ccccc12	–	·	·	·	·	·	·
Cc1ccc(OCC(O)CNC(=O)c2ccccc2C(=O)O)cc1 (stereo unspecified)	–	–	–	–	–	–	·	RECQ1 inh conf=–;ADP FP counter=–
COc1ccc(-n2c(SCC(=O)NCc3ccc(F)cc3)nc3c([nH]c4ccccc43)c2=O)cc1	–	·	–	·	–	–	·
CCCCn1c(SCC(=O)NCc2ccco2)nc2ccc(N3CCOCC3)cc2c1=O	–	?	–	–	–	–	?
COc1cc(N(C)C)c(OC)cc1/C=C1\C=Cc2ccccc21	–	·	·	·	·	·	·
CCCN(CCC)S(=O)(=O)c1ccc(C(=O)Nc2ccc(OCC(=O)N3CCOCC3)cc2)cc1	–	–	–	–	·	–	·	RECQ1 inh conf=–;ADP FP counter=–
O=C1C=C(O)c2[nH]c(=O)ccc2C1=O	?	·	–	·	?	·	·
COc1ccc(Cl)cc1NC(=O)CN(C)CC(=O)Nc1ccc(C)cc1Br	–	35µM	–	–	–	–	–
O=C(CCn1cnc2ccccc2c1=O)Nc1cccc(Cl)c1	–	–	–	–	–	–	·
CC[N+](CC)(CC)CCOC(=O)C(C1CCCC1)C1CCCC1	·	·	·	·	–	·	·
O=C1Cc2ccccc2C1=C1C=c2ccccc2=C1	–	·	·	·	·	·	·
O=C1NC(=S)S/C1=C\C=C\c1ccc([N+](=O)[O-])o1	32µM	13µM	28µM	2.8µM	–	–	·	RECQ1 inh conf=?
Cc1ccc(S(=O)(=O)N(CC(=O)Nc2cccc(N(C)S(C)(=O)=O)c2)c2ccc(Cl)c(Cl)c2)cc1	–	7.1µM	–	–	–	–	–	RECQ1 inh conf=?;ADP FP counter=–
O=c1cc(-c2ccc(O)cc2)oc2cc(O[C@@H]3O[C@H](CO)[C@H](O)[C@H](O)[C@H]3O)cc(O)c12	–	–	·	–	·	–	·
Cc1ccc(-c2cc3ncc(C(=O)c4cc([N+](=O)[O-])ccc4O)cn3n2)cc1	–	·	–	·	–	–	·
